# Data from publication PMC7862700, “An all-to-all approach to the identification of sequence-specific readers for epigenetic DNA modifications on cytosine”.
# How the values were obtained:
# Experiment in all cases: DAPPL (digital affinity profiling via proximity ligation, sequencing); 10 mM Tris-HCl pH 7.5, 50 mM NaCl, 1 mM DTT, 4% glycerol, room temperature, 30 min; GST-TFs on glutathione beads, 16-mer random dsDNA library, 0.1% formaldehyde crosslink after washing; high values mean tight binding
# Details in all cases: protein: recombinant; tags: N-terminal GST; dsDNA, one strand shown
# FLI1 = target: T1, FLI1 (Homo sapiens, UniProt Q01543 1-452)
# T1 sequence: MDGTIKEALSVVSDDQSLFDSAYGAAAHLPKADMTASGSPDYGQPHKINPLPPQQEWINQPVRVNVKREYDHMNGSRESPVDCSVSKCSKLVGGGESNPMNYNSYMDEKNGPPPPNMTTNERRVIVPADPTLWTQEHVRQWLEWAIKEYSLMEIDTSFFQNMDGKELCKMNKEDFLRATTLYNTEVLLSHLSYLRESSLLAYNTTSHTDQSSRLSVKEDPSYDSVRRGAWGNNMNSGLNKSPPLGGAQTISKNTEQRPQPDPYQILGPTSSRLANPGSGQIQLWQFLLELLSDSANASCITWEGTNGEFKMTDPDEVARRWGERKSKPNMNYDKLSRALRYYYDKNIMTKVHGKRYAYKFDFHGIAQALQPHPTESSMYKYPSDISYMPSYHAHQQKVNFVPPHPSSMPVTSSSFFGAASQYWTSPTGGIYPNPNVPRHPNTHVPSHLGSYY
# In short: (§1)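 Human transcription factors carrying a GST fusion were produced in yeast, bound to glutathione beads, tagged with DNA barcodes and pooled together with a tag-only sample. Each pool was held with 200 nmole of a random double-stranded 16-mer DNA library in Tris/NaCl/DTT/glycerol buffer for 30 min at room temperature, then washed, crosslinked in 0.1% formaldehyde, proximity-ligated with BsaI/T4 ligase (1 h, 37 °C), PCR-amplified and sequenced on an Illumina NextSeq500. Binding signal is the read frequency of each hexamer for a given factor divided by its frequency in the tag-only sample.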
# ELK1 = target: T2, ELK1 (Homo sapiens, UniProt P19419 1-428)
# T2 sequence: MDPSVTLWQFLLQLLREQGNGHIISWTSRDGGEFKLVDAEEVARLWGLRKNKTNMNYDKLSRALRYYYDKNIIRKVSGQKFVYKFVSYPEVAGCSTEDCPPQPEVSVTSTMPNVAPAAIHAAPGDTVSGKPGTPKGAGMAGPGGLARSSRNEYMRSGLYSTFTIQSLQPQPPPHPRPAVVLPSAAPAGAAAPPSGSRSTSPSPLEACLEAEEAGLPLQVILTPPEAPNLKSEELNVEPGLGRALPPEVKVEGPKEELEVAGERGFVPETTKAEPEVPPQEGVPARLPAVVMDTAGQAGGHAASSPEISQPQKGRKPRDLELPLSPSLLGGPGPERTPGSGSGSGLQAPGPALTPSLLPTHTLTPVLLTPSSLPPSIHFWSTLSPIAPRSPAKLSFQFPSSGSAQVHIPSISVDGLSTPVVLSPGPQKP
# In short: as §1
# ELF1 = ELF1 (Homo sapiens, UniProt P32519 1-619)
# In short: as §1
# EHF = target: T3, EHF (Homo sapiens, UniProt Q9NZC4 1-300)
# T3 sequence: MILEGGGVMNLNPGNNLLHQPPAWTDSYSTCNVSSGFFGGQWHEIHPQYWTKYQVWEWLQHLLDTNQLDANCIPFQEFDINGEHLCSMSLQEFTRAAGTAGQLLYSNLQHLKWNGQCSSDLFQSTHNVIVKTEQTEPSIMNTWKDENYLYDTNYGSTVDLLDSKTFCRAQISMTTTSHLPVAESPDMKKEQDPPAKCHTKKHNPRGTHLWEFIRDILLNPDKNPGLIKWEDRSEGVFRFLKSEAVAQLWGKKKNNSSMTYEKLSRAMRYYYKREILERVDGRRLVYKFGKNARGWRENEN
# In short: as §1
# SPIB = SPIB (Homo sapiens, UniProt Q01892 1-262)
# In short: as §1
# FEV = target: T4, FEV (Homo sapiens, UniProt Q99581 1-238)
# T4 sequence: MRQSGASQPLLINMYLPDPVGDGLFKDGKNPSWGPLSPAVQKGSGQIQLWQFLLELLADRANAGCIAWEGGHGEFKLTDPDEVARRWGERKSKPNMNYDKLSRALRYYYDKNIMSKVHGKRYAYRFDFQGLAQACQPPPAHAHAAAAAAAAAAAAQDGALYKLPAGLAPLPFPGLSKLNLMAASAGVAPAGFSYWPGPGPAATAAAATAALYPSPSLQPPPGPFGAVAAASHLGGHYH
# In short: as §1
# ETV5 = ETV5 (Homo sapiens, UniProt P41161 1-510)
# In short: as §1
# SPIC = target: T5, SPIC (Homo sapiens, UniProt Q8N5J4 1-248)
# T5 sequence: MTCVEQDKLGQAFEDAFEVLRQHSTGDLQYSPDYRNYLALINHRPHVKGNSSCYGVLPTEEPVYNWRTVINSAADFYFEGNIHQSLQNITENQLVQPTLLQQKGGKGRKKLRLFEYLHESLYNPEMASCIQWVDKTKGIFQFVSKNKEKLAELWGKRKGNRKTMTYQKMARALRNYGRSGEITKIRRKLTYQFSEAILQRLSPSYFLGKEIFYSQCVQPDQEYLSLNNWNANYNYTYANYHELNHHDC
# In short: as §1
# ELF4 = ELF4 (Homo sapiens, UniProt Q99607 1-663)
# In short: as §1
# ELK4 = target: T6, ELK4 (Homo sapiens, UniProt P28324-2 1-405)
# T6 sequence: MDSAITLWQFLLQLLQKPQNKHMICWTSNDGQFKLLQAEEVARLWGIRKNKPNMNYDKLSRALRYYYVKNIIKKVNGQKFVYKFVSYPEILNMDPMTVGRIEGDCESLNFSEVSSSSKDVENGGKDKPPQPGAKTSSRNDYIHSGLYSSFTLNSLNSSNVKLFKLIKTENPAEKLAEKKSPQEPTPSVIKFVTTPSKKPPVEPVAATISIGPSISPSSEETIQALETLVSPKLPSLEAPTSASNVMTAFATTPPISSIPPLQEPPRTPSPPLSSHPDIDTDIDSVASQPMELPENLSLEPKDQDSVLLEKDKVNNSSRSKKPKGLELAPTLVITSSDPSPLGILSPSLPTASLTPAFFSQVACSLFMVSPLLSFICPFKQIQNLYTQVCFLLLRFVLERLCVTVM
# In short: as §1
# ETV2 = target: T7, ETV2 (Homo sapiens, UniProt O00321 1-342)
# T7 sequence: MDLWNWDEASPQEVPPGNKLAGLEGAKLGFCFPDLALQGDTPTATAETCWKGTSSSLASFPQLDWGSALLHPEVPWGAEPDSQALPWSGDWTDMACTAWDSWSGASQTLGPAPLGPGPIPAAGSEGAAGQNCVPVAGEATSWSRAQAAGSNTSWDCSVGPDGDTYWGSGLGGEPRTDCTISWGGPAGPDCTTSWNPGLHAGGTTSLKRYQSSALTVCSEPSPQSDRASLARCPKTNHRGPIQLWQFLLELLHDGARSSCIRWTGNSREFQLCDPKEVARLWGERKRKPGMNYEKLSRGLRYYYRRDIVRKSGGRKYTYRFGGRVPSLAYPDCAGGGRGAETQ
# In short: as §1
# ELF3 = target: T8, ELF3 (Homo sapiens, UniProt P78545 1-371)
# T8 sequence: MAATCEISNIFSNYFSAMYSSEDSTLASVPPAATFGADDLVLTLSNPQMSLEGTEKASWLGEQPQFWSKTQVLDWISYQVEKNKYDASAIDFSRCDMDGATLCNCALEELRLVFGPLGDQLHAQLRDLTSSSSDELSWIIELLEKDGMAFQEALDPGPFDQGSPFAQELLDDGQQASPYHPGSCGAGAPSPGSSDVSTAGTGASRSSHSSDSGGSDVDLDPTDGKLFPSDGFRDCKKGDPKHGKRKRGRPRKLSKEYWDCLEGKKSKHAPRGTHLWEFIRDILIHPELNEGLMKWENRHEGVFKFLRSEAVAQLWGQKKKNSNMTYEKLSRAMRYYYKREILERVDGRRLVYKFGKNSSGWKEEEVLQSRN
# In short: as §1
# ETV1 = ETV1 (Homo sapiens, UniProt P50549 1-477)
# In short: as §1
# GABPA = target: T9, GABPA (Homo sapiens, UniProt Q06546 1-454)
# T9 sequence: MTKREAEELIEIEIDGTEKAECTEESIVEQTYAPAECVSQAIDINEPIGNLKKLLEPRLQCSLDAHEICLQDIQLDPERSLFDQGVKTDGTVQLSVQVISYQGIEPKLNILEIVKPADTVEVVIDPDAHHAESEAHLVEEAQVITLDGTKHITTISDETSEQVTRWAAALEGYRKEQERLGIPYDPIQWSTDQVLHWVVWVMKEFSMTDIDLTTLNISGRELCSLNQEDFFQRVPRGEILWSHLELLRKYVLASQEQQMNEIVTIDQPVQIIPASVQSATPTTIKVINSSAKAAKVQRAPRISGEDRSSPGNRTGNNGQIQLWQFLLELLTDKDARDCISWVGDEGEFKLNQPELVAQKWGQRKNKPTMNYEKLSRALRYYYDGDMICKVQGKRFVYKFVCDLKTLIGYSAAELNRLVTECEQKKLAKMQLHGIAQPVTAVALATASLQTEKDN
# In short: as §1
# ERG = target: T10, ERG (Homo sapiens, UniProt P11308 1-479)
# T10 sequence: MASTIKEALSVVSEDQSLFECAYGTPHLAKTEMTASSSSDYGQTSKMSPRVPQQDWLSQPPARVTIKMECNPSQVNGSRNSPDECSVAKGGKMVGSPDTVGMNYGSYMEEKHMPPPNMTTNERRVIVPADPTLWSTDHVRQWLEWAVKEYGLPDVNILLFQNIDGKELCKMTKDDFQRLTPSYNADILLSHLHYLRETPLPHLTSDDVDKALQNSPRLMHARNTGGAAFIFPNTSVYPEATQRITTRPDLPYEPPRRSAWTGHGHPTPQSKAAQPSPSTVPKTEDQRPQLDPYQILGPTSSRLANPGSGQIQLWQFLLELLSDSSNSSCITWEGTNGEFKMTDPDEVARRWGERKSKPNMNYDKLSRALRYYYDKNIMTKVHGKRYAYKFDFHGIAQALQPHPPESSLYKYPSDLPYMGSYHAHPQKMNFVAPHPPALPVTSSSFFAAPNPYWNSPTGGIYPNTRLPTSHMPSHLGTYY
# In short: as §1
# SPI1 = SPI1 (Homo sapiens, UniProt P17947 1-270)
# In short: as §1
# ELK3 = target: T11, ELK3 (Homo sapiens, UniProt P41970 1-407)
# T11 sequence: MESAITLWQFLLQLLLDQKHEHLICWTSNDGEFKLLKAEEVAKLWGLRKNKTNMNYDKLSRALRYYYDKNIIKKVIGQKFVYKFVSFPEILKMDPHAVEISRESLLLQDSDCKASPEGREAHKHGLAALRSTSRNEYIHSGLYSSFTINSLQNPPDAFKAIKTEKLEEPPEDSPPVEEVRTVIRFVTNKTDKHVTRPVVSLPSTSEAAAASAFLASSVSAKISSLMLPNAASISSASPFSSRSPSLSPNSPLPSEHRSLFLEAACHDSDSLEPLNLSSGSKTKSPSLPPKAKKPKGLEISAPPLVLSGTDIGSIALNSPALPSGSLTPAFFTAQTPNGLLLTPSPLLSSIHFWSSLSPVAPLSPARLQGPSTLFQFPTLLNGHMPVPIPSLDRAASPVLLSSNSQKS
# In short: as §1
# Chain of ELF4 (Q99607 whole entry): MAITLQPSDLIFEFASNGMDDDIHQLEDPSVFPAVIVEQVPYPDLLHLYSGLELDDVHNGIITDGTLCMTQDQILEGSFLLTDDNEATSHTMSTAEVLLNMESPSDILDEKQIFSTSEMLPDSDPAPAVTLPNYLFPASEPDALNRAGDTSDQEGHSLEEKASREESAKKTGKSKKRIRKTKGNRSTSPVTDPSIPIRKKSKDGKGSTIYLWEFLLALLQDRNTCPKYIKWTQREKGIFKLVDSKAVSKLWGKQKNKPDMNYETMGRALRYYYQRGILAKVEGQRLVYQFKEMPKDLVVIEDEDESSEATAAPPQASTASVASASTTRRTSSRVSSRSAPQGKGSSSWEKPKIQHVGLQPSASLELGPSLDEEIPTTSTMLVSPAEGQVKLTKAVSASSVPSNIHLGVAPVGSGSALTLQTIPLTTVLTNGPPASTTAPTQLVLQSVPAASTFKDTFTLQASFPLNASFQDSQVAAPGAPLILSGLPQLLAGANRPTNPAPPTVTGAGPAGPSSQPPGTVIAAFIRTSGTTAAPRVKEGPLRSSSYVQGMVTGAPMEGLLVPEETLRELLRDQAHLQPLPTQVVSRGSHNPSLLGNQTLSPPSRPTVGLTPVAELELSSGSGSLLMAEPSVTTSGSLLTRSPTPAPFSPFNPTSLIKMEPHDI
# Chain of SPIB (Q01892 whole entry): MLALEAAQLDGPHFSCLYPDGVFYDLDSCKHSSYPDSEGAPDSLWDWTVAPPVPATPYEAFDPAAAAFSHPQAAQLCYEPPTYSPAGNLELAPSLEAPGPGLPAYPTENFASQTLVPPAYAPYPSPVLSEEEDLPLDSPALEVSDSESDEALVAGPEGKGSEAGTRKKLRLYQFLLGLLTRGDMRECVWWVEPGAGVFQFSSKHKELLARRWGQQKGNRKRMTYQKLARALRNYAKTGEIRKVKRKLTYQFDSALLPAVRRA
# Chain of ELF1 (P32519 whole entry): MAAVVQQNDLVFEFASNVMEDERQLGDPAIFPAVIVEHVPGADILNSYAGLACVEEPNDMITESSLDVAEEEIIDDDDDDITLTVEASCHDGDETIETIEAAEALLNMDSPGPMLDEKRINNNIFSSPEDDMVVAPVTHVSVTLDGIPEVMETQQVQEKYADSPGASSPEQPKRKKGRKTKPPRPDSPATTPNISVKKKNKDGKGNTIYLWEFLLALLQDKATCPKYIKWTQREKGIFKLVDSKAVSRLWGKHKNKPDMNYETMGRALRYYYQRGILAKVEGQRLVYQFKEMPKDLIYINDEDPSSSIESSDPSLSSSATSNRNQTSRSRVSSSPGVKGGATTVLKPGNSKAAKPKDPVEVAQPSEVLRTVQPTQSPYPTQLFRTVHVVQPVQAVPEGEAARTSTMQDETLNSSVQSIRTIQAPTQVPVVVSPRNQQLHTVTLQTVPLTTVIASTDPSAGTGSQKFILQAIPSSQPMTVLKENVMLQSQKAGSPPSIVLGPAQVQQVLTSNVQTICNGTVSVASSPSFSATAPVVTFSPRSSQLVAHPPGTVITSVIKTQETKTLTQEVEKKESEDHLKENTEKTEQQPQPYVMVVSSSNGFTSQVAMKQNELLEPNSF
# Chain of ETV5 (P41161 whole entry): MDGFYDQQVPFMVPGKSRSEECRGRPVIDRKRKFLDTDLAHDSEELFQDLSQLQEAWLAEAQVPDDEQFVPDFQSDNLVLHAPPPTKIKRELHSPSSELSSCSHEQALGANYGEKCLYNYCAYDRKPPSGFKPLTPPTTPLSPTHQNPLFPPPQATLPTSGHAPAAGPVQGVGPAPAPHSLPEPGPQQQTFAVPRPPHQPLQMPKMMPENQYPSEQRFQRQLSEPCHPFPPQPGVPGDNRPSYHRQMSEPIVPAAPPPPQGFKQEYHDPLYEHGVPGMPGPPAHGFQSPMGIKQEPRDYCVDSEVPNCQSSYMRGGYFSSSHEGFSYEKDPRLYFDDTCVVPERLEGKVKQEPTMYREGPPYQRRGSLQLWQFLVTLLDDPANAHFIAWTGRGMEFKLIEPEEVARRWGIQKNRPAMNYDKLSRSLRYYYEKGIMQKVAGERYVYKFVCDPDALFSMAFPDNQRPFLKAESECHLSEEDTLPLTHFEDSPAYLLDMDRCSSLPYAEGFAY
# Chain of ETV1 (P50549 whole entry): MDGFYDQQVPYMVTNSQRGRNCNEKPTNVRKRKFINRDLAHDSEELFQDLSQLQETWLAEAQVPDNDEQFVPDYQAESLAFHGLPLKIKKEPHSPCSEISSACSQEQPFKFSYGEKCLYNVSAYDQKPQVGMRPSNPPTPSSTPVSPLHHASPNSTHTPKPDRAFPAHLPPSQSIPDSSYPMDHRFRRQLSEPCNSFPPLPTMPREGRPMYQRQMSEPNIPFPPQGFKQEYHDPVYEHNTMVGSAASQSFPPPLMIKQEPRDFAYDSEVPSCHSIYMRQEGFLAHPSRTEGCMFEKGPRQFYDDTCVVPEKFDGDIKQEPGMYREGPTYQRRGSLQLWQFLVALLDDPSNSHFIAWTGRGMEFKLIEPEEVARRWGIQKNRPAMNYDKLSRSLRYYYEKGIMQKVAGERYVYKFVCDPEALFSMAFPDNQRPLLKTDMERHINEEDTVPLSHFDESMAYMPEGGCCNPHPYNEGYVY
Sequence,binding signal (FLI1),binding signal (ELK1),binding signal (ELF1),binding signal (EHF),binding signal (SPIB),binding signal (FEV),binding signal (ETV5),binding signal (SPIC),binding signal (ELF4),binding signal (ELK4),binding signal (ETV2),binding signal (ELF3),binding signal (ETV1),binding signal (GABPA),binding signal (ERG),binding signal (SPI1),binding signal (ELK3)
TGCTGT,"1.03 fold enrichment (6-mer frequency, TF over GST control)","1 fold enrichment (6-mer frequency, TF over GST control)","1.09 fold enrichment (6-mer frequency, TF over GST control)","1.13 fold enrichment (6-mer frequency, TF over GST control)","1 fold enrichment (6-mer frequency, TF over GST control)","1.01 fold enrichment (6-mer frequency, TF over GST control)","1.06 fold enrichment (6-mer frequency, TF over GST control)","1.18 fold enrichment (6-mer frequency, TF over GST control)","1.06 fold enrichment (6-mer frequency, TF over GST control)","1.19 fold enrichment (6-mer frequency, TF over GST control)","1.15 fold enrichment (6-mer frequency, TF over GST control)","1.12 fold enrichment (6-mer frequency, TF over GST control)","1.17 fold enrichment (6-mer frequency, TF over GST control)",,,,
GCGCTC,"1.26 fold enrichment (6-mer frequency, TF over GST control)","1.2 fold enrichment (6-mer frequency, TF over GST control)","1.12 fold enrichment (6-mer frequency, TF over GST control)","1.09 fold enrichment (6-mer frequency, TF over GST control)","1.18 fold enrichment (6-mer frequency, TF over GST control)","1.06 fold enrichment (6-mer frequency, TF over GST control)","1.13 fold enrichment (6-mer frequency, TF over GST control)","1.04 fold enrichment (6-mer frequency, TF over GST control)","1.24 fold enrichment (6-mer frequency, TF over GST control)","1.19 fold enrichment (6-mer frequency, TF over GST control)","1.22 fold enrichment (6-mer frequency, TF over GST control)","1.19 fold enrichment (6-mer frequency, TF over GST control)",,"1.16 fold enrichment (6-mer frequency, TF over GST control)","1.15 fold enrichment (6-mer frequency, TF over GST control)","1.13 fold enrichment (6-mer frequency, TF over GST control)","1.15 fold enrichment (6-mer frequency, TF over GST control)"
